Compound activity as filed in PubChem BioAssay.
An excerpt weighted towards active compounds, which were near 1.9% of everything screened.
PABP polyA inh – PABP poly(A) RNA binding inhibitors, primary screen, biochemical, fluorescence polarization, uHTS | calls only at 35 µM | 290,000 tested, 1% active;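 note: calls also rest on retests at 20 µM and on dose response follow-up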
14-3-3 Bad inh – inhibitors of 14-3-3 zeta/Bad binding, primary screen, biochemical, TR-FRET, bovine 14-3-3 zeta; 220,000 tested, 0.71% active; TR-FRET 14-3-3zeta/Dy647-pBad peptide displacement, 1 h; inhibition, % at 21.7 µM;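 active = inhibition above about 70%, limit read from the data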
eIF4H inh – human eIF4H binding inhibitors, primary screen, translation initiation inhibitor project, biochemical, uHTS, fluorescence polarization; eIF4H fluorescence polarization binding assay; inhibition, % at 35 µM; 290,000 tested, 0.94% active; Eukaryotic translation initiation factor 4H (Homo sapiens), Q15056; AID 2012, 2009;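 note: calls also rest on retests at 20 µM and on dose response follow-up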
eIF4E 4G PPI – eIF4E–eIF4G protein interaction inhibitors, primary screen, biochemical, uHTS, TR-FRET, eIF4GI fragment; AID 782, 2007; TR-FRET eIF4E-eIF4GI(517-606) binding, 2 h; 220,000 tested, 0.37% active; inhibition, % at 21.7 µM;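 active = inhibition above about 30%, limit read from the data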
Target sequence (P63073 whole entry, looked up, the tested form may be a part): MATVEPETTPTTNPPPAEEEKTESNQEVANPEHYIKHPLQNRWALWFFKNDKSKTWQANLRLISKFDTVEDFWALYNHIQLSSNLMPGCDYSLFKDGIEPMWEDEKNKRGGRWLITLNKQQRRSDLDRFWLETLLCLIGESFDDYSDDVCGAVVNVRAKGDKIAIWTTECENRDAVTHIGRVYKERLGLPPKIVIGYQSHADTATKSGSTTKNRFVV
Target sequence (Q04637 whole entry, looked up, the tested form may be a part): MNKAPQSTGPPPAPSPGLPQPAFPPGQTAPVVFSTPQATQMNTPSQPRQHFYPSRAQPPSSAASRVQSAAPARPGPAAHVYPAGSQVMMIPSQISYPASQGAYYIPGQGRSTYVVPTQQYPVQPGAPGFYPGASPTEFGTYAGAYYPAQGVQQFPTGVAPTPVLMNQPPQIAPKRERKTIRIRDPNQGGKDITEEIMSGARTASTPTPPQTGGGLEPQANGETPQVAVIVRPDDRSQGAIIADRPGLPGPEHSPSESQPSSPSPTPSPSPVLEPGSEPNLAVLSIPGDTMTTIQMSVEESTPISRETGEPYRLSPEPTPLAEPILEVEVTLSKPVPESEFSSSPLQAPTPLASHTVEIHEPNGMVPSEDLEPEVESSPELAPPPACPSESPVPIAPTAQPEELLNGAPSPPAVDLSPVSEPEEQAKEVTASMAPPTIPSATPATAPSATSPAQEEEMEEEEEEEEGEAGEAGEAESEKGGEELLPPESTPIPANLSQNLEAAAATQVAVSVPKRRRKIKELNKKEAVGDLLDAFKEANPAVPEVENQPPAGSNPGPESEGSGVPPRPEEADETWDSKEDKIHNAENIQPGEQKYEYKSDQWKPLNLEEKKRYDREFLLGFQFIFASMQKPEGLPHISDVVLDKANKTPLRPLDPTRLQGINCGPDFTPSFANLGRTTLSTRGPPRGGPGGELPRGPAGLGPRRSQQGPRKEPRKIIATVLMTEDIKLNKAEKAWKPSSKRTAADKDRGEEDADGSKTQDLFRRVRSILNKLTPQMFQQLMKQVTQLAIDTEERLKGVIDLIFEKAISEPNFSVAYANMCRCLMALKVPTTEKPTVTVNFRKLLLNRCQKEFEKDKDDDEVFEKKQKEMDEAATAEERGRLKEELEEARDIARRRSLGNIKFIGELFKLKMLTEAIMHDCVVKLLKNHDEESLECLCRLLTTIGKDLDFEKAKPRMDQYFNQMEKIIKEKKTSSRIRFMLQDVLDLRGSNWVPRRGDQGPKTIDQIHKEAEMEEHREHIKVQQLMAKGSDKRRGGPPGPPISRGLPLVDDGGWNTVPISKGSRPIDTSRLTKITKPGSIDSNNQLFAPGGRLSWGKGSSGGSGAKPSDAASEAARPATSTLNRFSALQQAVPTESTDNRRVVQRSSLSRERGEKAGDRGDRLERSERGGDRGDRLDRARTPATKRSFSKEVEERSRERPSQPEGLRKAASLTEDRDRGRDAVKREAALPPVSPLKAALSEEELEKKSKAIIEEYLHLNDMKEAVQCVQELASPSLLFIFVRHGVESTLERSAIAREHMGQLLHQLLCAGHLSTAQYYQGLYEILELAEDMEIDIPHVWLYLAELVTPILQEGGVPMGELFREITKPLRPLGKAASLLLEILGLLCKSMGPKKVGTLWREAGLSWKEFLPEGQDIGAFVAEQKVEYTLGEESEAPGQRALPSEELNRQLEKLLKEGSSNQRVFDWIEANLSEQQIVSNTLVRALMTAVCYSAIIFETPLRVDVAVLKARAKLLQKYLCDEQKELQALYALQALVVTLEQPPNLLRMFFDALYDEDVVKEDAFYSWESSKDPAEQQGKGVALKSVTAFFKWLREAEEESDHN
PABP1 MLLE inh – inhibitors of PABP1 MLLE–PAM2 peptide binding, primary screen, biochemical, fluorescence polarization, FITC-PAM2, GST-MLLE; Polyadenylate-binding protein 1 (Homo sapiens), P11940; inhibition, % at 20 µM; 360,000 tested, 0.36% active; in the data active = inhibition above about 35%, passing the limit was not always enough
Each line names hits and unclear results; the compound was inactive in the other large screens; ! = not active in a repeat; [ ] = remark or other dose. Unless noted, the rule behind the calls is not given here.

CCCCOP(=O)(OCCCC)C(Nc1ccccc1)c1ccc2c(c1)OCO2 (centres undefined)	PABP polyA inh active, eIF4H inh active
O=C(N/N=C/c1cc(Br)ccc1O)c1cccc(N2CCCC2=O)c1	none
Cc1ccc(Nc2ccc(C(=O)O)cc2N)cc1	none (no result: PABP1 MLLE inh)
OCCN1CCN(c2ncnc3c2ncn3[C@H]2CN(Cc3cccs3)C[C@@H](CO)O2)CC1	none (no result: PABP polyA inh, 14-3-3 Bad inh, eIF4H inh, eIF4E 4G PPI)
CC1(C)CC(N2CCN(Cc3ccccc3)CC2)=CC(=[N+]2CCCCC2)C1	none
NC(=O)[C@H]1CC2(CC(c3cccc(NC(=O)CC(c4ccccc4)c4ccccc4)c3)=NO2)CN1C(=O)C(c1ccccc1)c1ccccc1 (some centres undefined)	none
Cc1nc(-n2[nH]c3c(c2=O)CCCC3)[nH]c(=O)c1Cc1ccccc1	PABP polyA inh active, eIF4H inh inconclusive
CCc1c(C)c(C#N)c2[nH]c3ccccc3n2c1=S	eIF4E 4G PPI 33
Cc1cc(O)cc(O)c1/C=N/NC(=O)c1ccc2c(c1)OCCO2	PABP1 MLLE inh 49 (no result: PABP polyA inh, 14-3-3 Bad inh, eIF4H inh, eIF4E 4G PPI)
CN(Cc1ccccc1)C1=CC(=[N+]2CCCCC2)CC(C)(C)C1	PABP polyA inh active
CC(C)(C)c1cc(CN2CCCCC2)cc(C(C)(C)C)c1O	none (no result: PABP1 MLLE inh)
CCCOc1ccc(N2C(=O)CC(NNC(=O)c3ccc(COc4ccccc4)o3)C2=O)cc1 (centres undefined)	PABP polyA inh active
C=C(C)C(=O)Nc1cccc(C2=NOC3(C2)C[C@@H](C(N)=O)N(C(=O)c2ccc(Cl)cc2)C3)c1 (some centres undefined)	none (no result: PABP polyA inh, eIF4H inh, PABP1 MLLE inh)
O=C(NC(=S)NCCC1=CCCCC1)c1ccccc1Br	PABP1 MLLE inh 45
COc1ccccc1N1CCN(C(=O)[C@H](C)NS(=O)(=O)c2ccc3c(c2)OCCCO3)CC1	PABP1 MLLE inh 41 (no result: PABP polyA inh, 14-3-3 Bad inh, eIF4H inh, eIF4E 4G PPI)
CCOc1ccc(S(=O)(=O)N(CC)CC)cc1NC(=O)CSCc1c(C)noc1C	none (no result: PABP polyA inh, 14-3-3 Bad inh, eIF4H inh, eIF4E 4G PPI)
Cc1nc(N)sc1-c1csc(Nc2cccc(C(=O)O)c2)n1	PABP polyA inh active, eIF4H inh 85 (no result: 14-3-3 Bad inh, eIF4E 4G PPI)
COCCOC(=O)C(C#N)c1nc2ccccc2nc1N1CCN(Cc2ccccc2)CC1 (centres undefined)	none
Cc1cccc(-n2nc(C)c3c(C(=O)O)cc(-c4cccs4)nc32)c1	none
Cc1ccc2nc3c(cc(C#N)c(=O)n3-c3nccs3)c(=O)n2c1	PABP polyA inh active, eIF4H inh 98
Nc1ccc2nc(-c3ccc(Cl)cc3)[nH]c2c1	none
COc1ccc(-c2cc(C(=O)Nc3ccc(F)cc3F)no2)cc1	none (no result: 14-3-3 Bad inh, eIF4E 4G PPI)
CCOC(=O)C(Sc1ncnc2c1sc1nc(N3CCOCC3)c3c(c12)CCCC3)c1ccccc1 (centres undefined)	none (no result: PABP1 MLLE inh)
c1ccc(N2CCN(Cc3ccc4c(c3)OCO4)CC2)nc1	none (no result: PABP polyA inh, 14-3-3 Bad inh, eIF4H inh, eIF4E 4G PPI)
COC(=O)C1=C(C)N(c2ccc(C)c(C)c2)/C(=C/c2ccco2)C1=O	eIF4H inh 18.3
CC(=O)NC(Cc1c[nH]c2ccccc12)C(=O)NCc1ccco1 (centres undefined)	none (no result: 14-3-3 Bad inh, eIF4E 4G PPI)
CCc1nc2c(OCc3ccccc3)cccn2c1N(Cc1ccccc1)C(C)=O	none (no result: PABP polyA inh, 14-3-3 Bad inh, eIF4H inh, eIF4E 4G PPI)
CN(C)S(=O)(=O)Nc1ccccn1	eIF4E 4G PPI 54.9
CCOC(=O)/C(C#N)=C/Nc1ccccc1OC(F)(F)F	none
Cc1nc(NC(=O)c2ccc(Cl)cc2)sc1-c1csc(Nc2cccc(F)c2)n1	14-3-3 Bad inh 73 (no result: PABP1 MLLE inh)
NC(Cc1ccc(C(F)(F)F)cc1)c1csc(Nc2ccc(S(N)(=O)=O)cc2)n1 (centres undefined)	none (no result: PABP polyA inh, 14-3-3 Bad inh, eIF4H inh, eIF4E 4G PPI)
Cc1ccc(NC(=O)CN2C(=O)S/C(=C\c3ccc(-c4cccc(C(=O)O)c4C)o3)C2=O)cc1	PABP polyA inh active, eIF4H inh 74 (no result: PABP1 MLLE inh)
COc1ccc(NC(=O)CSc2nnc(NC(C)=O)s2)c([N+](=O)[O-])c1	PABP1 MLLE inh 37
CCOC(=O)c1c(NC(=O)c2ccccc2C(=O)O)sc2c1CCCC2	none (no result: 14-3-3 Bad inh, eIF4E 4G PPI)
CCN1CC2=C(OC(N)=C(C#N)C2c2cccs2)/C(=C/c2cccs2)C1 (centres undefined)	PABP polyA inh inconclusive, eIF4H inh inconclusive
COc1ccc(CNC(=O)COC(=O)/C=C/c2cccc(Cl)c2)cc1	none (no result: PABP polyA inh, 14-3-3 Bad inh, eIF4H inh, eIF4E 4G PPI)
Cc1cc(C=O)c(C)n1-c1cccc(C(=O)O)c1	eIF4H inh 80
CC1CCC(NC(=O)C2CCC(CNS(=O)(=O)c3ccc4c(c3)C(C)(C)C(=O)N4C)CC2)CC1 (centres undefined)	none (no result: PABP polyA inh, 14-3-3 Bad inh, eIF4H inh, eIF4E 4G PPI)
Cc1ccc2nc3c(c(N)c2c1)CCN3c1ccccc1	eIF4H inh 51
O=[N+]([O-])c1c(Nc2ccccc2)ccc2nonc12	none
Cc1cc(C)c2nc(-c3ccccn3)cc(C(=O)NCc3ccco3)c2c1	PABP polyA inh active, eIF4H inh 47.6
CC(=O)C(=Cc1cc(C)n(-c2ccccc2)c1C)C(C)=O	PABP polyA inh active, eIF4H inh 54
